Screening data as filed in PubChem.
ALR H2O2 inh – blocks human ALR sulfhydryl oxidase activity; purified ALR, DTT oxidation, H2O2 HRP-luminol luminescence; P55789; 3.8% of 290,000 active; AID 485317; inhibition, % (no concentration beside the values);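 active = mean replicate inhibition above about 79%, with every replicate also reaching it, limit read from the data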
Target sequence (P55789 whole entry, looked up): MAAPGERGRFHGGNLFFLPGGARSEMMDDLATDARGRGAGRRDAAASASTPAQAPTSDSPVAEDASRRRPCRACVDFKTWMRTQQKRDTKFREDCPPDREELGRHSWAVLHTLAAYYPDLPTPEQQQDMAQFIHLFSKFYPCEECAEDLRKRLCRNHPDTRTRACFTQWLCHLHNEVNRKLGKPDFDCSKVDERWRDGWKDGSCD
rCAG binder – molecules binding r(CAG) RNA repeats. r(CAG) RNA repeat, TO-PRO-1 dye displacement fluorescence. inhibition, % at 3 µM. 1.3% of 370,000 active;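 active = inhibition above the plate cutoff, the mean of all test compounds on that plate plus 3 SD, cut at about 35% in these data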;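 note: higher means more dye released from RNA so lower well fluorescence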
PHOSPHO1 inh – inhibitors of human PHOSPHO1 phosphatase; Q8TCT1; recombinant PHOSPHO1, absorbance phosphatase assay; inhibition, % at 13.3 µM; 1.1% of 290,000 active; AID 1565; in the data active = inhibition above about 60%
aDG glyco act – increases alpha dystroglycan glycosylation | activation, % at 10 µM | 0.22% of 360,000 active | Pro5-aDG cells, alpha-DG glycosylation AlphaScreen (IIH6); 0% Pro5, 100% B10-LARGE cell signal | AID 624168;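 active = activation of at least 8% versus controls, or a plate z-score of at least 8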;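 note: Pro5 are CHO cells carrying HIG-tagged alpha-DG that lacks glycosylation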
APOBEC3G inh – APOBEC3G (human) deaminase inhibition; Q9HC16; 0.28% of 330,000 active; inhibition, % at 20 µM; recombinant A3G, ssDNA deamination FAM/TAMRA fluorescence;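 active = inhibition of at least 40% at 20 µM, with no more than 30% in the related APOBEC3A deaminase screen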
Target sequence (Q9HC16 whole entry, looked up): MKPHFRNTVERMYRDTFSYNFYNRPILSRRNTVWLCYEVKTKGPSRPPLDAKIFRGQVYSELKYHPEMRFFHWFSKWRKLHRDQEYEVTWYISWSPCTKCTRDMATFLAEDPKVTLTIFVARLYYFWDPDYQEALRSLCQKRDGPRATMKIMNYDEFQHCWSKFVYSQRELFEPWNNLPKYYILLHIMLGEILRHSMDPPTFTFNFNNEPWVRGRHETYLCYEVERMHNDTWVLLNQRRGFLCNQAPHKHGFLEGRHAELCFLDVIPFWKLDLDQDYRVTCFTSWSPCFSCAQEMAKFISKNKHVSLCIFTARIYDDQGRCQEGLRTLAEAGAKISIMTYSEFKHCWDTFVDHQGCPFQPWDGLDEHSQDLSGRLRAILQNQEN
A3A deaminase – human APOBEC3A DNA deaminase inhibition; recombinant A3A, FAM/TAMRA ssDNA deamination fluorescence; P31941; AID 493011; 0.41% of 330,000 active; inhibition, % at 20 µM;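 active = at least 40% inhibition at 20 µM here, with at most 30% in a related deaminase screen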
rCAG bind conf – r(CAG) RNA repeat binding, confirmation; AID 652065; TO-PRO-1 dye displacement fluorescence; 70% of 4,300 active; inhibition, % at 3 µM; shares compounds with rCAG binder;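 active = inhibition above a per-plate cutoff, the mean inhibition of sample wells plus 3 SD, cut at about 35% in these data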;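 note: loss of TO-PRO-1 fluorescence as compound displaces dye from 1x1 AA loop RNA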
dCAG dye counter – disrupts DNA CAG TO-PRO-1 complex, flagging rCAG hits | inhibition, % at 3 µM | 94% of 4,300 active | shares compounds with rCAG binder | d(CAG) DNA oligo TO-PRO-1 dye displacement, fluorescence;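 active = inhibition above its plate's cutoff, the mean test-well inhibition plus 3 SD, cut at about 4.8% in these data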;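 note: hits displace the dye from DNA and so lower well fluorescence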
DNA CAG DR – disrupts DNA CAG TO-PRO-1 complex in dose response. shares compounds with rCAG binder. DNA CAG/GTC duplex TO-PRO-1 dye displacement fluorescence. IC50, µM. 20% of 250 active; in the data active = IC50 below about 10 µM
Hits are given with their value; 0 = inactive; ? = inconclusive; - = no result shown. Rows were chosen to be rich in hits. Some 5.4% of all compounds tested hit in one or more screens of this group.

SMILES	ALR H2O2 inh	rCAG binder	PHOSPHO1 inh	aDG glyco act	APOBEC3G inh	A3A deaminase	rCAG bind conf	dCAG dye counter	others
O=C1CC(=O)N(C2CCCCC2)C(=O)N1c1ccccc1S(=O)(=O)Oc1ccccc1	-	59	-	0	-	-	0	8.0
O=C(CCCN1C(=O)/C(=C/c2ccco2)SC1=S)Nc1ccccc1C(=O)O	0	88	0	0	0	0	83	49
O=c1cc(-c2ccccc2)[nH]n1-c1ccccc1	-	59	-	0	-	-	0	0
O=C(NNc1c2ccccc2nc2ccccc12)C12CC3CC(CC(C3)C1)C2	-	0	0	0	0	0	-	-
COc1ccc(CN(CCN2CCOCC2)C(=O)c2ccc(F)cc2F)cc1OC	-	0	-	-	-	-	-	-
COc1ccc(S(=O)(=O)N2CC=C(c3ccccc3)CC2)cc1OC	-	0	-	0	-	-	-	-
COc1ccc(C#CCN(C)/C(N)=N/C(=O)OCc2ccccc2)cc1	-	0	-	-	-	-	-	-
CC(=C\c1ccccc1)/C=C1/SC(=S)N(C(C(=O)O)C(C)C)C1=O (configuration not stated)	-	68.5	0	0	-	-	62.8	25.2
COc1ccccc1-n1c(SCC(=O)O)nc2c(sc(=S)n2-c2ccc(C)c(C)c2)c1=O	0	48	0	0	0	0	72	33	DNA CAG DR=0
Cn1c(COc2ccccc2)nnc1SCC(=O)Nc1ccc(S(=O)(=O)Nc2nccs2)cc1	-	48.9	-	-	-	-	46.6	17.7
COC(=O)[C@H](Cc1ccccc1)N(Cc1cn(Cc2ccccc2)nn1)S(=O)(=O)c1ccccc1Br	-	0	-	-	-	-	-	-
Cc1[nH]c2ccccc2c1SCC(=O)O	0	0	0	0	0	0	-	-
COc1ccc2c(c1)Cc1cc(NC(=O)c3ccccc3-c3ccccc3C(=O)O)ccc1-2	-	63	-	0	-	-	66	28
O=C(O)c1ccc(Cn2cnc3scc(-c4ccccc4)c3c2=O)cc1	0	0	0	0	0	0	-	-
COCCc1ccc(OC2(C)CCN(Cc3cccn3-c3nccs3)C2)cc1 (configuration not stated)	-	0	-	0	-	-	-	-
Cc1cccc(NC(=S)NNC(=O)c2cc3c(s2)CCC(C)C3)c1C (configuration not stated)	0	37	0	0	0	0	35	12
O=C(O)C/C(=C\c1ccc(N2CCOCC2)c([N+](=O)[O-])c1)c1nc2ccccc2s1	0	45	0	0	0	0	41	16
Cc1ccc2c(c1)c(N=Nc1cccc(C(=O)O)c1)c(O)n2C	0	37.8	0	0	0	0	56.2	12.3	DNA CAG DR=0
O=C(O)c1cccc(S(=O)(=O)N(Cc2ccccc2)c2cccc(C(F)(F)F)c2)c1	0	52.6	0	0	0	0	53.3	11.5	DNA CAG DR=0
COc1ccc(OC)c(Nc2c3ccccc3nc3ccccc23)c1	?	0	0	0	0	0	-	-
CC(C)CNC(=O)OCc1cn(Cc2ccc(F)c(F)c2)nn1	-	0	-	-	-	-	-	-
CN(Cc1ccccc1)C(=O)OCc1cn(Cc2ccc(F)c(F)c2)nn1	-	0	-	-	-	-	-	-
CC1CCCCC1NC(=O)C(=O)NCC1CCCO1 (configuration not stated)	0	56	0	0	0	0	0	0
COC(=O)c1cc(NC(=O)NC2CCCCN(Cc3cccc(Cl)c3)C2=O)cc(C(=O)OC)c1 (configuration not stated)	-	0	-	-	-	-	-	-
C=C(CCO)C1=CCN(S(=O)C(C)(C)C)[C@H]1CCO (some centres not stated)	-	0	-	0	-	-	-	-
SMILES	ALR H2O2 inh	rCAG binder	PHOSPHO1 inh	aDG glyco act	APOBEC3G inh	A3A deaminase	rCAG bind conf	dCAG dye counter	others
CCc1ccc(NC(=O)/C(C#N)=C/c2cn(CC(=O)O)c3ccccc23)cc1	0	36.2	0	0	0	0	0	5.9
N#C/C(C(=O)Nc1ccc(Cl)cc1)=C(/S)Nc1ccccc1	0	56	0	0	0	0	71	24	DNA CAG DR=0
Nc1[nH]c(C(=O)c2ccccc2)c(-c2cccc3ccccc23)c1C(=O)c1ccc(Br)cc1	-	0	-	-	-	-	-	-
Cc1ccc(S(=O)(=O)N(Cc2ccc(Cl)cc2)c2ccccc2C(=O)O)cc1	-	0	0	0	0	0	-	-
C(=NN1CCCCCC1)c1ccccc1	-	0	-	0	-	-	-	-
CSc1ccc(C(=O)NCC2CCN(C(=O)C(=O)c3cc4ccccc4o3)CC2)cc1	-	0	-	-	-	-	-	-
O=C(O)c1ccccc1-c1ccccc1C(=O)Nc1cccc(-c2nc3ccccc3o2)c1	0	65	0	0	0	0	60	22
COc1ccccc1C(=O)N1CCC2CCNC2C1 (configuration not stated)	-	0	-	-	-	-	-	-
CC1CCc2sc3c(c2C1)c(=O)n(CC(=O)O)c(=O)n3Cc1ccc(Cl)cc1 (configuration not stated)	-	54.3	0	0	0	0	48.6	13.3
CCOc1cc(/C=C2\SC(=O)N(CC(=O)Nc3ccccc3F)C2=O)cc([N+](=O)[O-])c1O	0	0	0	0	0	0	-	-
Cn1cc(/C=C2\SC(=O)NC2=S)c2ccccc21	-	39.6	0	0	0	0	0	10.9
O=C(N/N=C/c1ccc([N+](=O)[O-])o1)c1sc2ccccc2c1Cl	0	36	0	0	0	0	39	18
Brc1cc2c(cc1Br)OCCOCCOCCO2	0	0	0	0	0	0	-	-
CCOC(=O)C1=C(C)N=c2s/c(=C\c3ccc(OCC(=O)O)c(OC)c3)c(=O)n2C1c1ccc(OC)cc1 (configuration not stated)	-	54.2	0	0	0	0	74.8	37.5
Oc1c(Cl)cc(Cl)cc1/C=N/NC(=S)NC1CC2C=CC1C2 (configuration not stated)	-	65.6	0	0	0	0	81.1	47.4
CC1(C(=O)NS(=O)(=O)c2cccc(Cl)c2)CCN1C(=O)C1(c2ccc(Cl)cc2)CC1 (configuration not stated)	-	43.1	-	0	-	-	44.8	9.8
